Assay results from the supplement of paper PMC4466140.

How the values were obtained:
Experiment in all cases: SPOT peptide array binding signal intensity (averaged, normalized) (arbitrary units (background-subtracted, floor 0; scale differs between SH3 domains)); higher = stronger binding of the SH3 domain to the peptide
[1] = molecular target: AgAbp1
How it was run: (§1)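 GST-fused SH3 domains from four yeast species were expressed in E. coli BL21(DE3), purified on glutathione Sepharose and incubated at 10 μg/ml overnight at 4°C in TBS-based blocking buffer on cellulose membranes carrying synthetic 15-mer peptides, with cysteines replaced by serines. Bound protein was detected with anti-GST antibody, an HRP anti-mouse secondary and luminol, then imaged and quantified with Genespotter. Binding signal is the normalized, background-subtracted spot intensity averaged over replicates, in arbitrary units that differ between domains.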

[2] = molecular target: AgBbc1
How it was run: as §1

[3] = molecular target: AgBem1-D1
How it was run: as §1

[4] = molecular target: AgBzz1-D1
How it was run: as §1

[5] = molecular target: AgBzz1-D2
How it was run: as §1

[6] = molecular target: AgCyk3
How it was run: as §1

[7] = molecular target: AgFus1
How it was run: as §1

[8] = molecular target: AgHof1
How it was run: as §1

[9] = molecular target: AgHse1
How it was run: as §1

[10] = molecular target: AgLsb1
How it was run: as §1

[11] = molecular target: AgLsb4
How it was run: as §1

[12] = molecular target: AgMyo5
How it was run: as §1

[13] = molecular target: AgNbp2
How it was run: as §1

[14] = molecular target: AgRvs167
How it was run: as §1

[15] = molecular target: AgSho1
How it was run: as §1

[16] = molecular target: AgSla1-D1-D2
How it was run: as §1

[17] = molecular target: AgSla1-D3
How it was run: as §1

[18] = molecular target: CaAbp1-D1
How it was run: as §1

[19] = molecular target: CaAbp1-D2
How it was run: as §1

[20] = molecular target: CaBbc1
How it was run: as §1

[21] = molecular target: CaBem1-D1
How it was run: as §1

[22] = molecular target: CaBzz1-D1
How it was run: as §1

[23] = molecular target: CaBzz1-D2
How it was run: as §1

[24] = molecular target: CaCyk3
How it was run: as §1

[25] = molecular target: CaFus1
How it was run: as §1

[26] = molecular target: CaHof1
How it was run: as §1

[27] = molecular target: CaHse1
How it was run: as §1

[28] = molecular target: CaLsb1
How it was run: as §1

[29] = molecular target: CaLsb4
How it was run: as §1

[30] = molecular target: CaMyo5
How it was run: as §1

[31] = molecular target: CaNbp2
How it was run: as §1

[32] = molecular target: CaRvs167
How it was run: as §1

[33] = molecular target: CaRvs167-3
How it was run: as §1

[34] = molecular target: CaSho1
How it was run: as §1

[35] = molecular target: CaSla1-D1-D2
How it was run: as §1

[36] = molecular target: CaSla1-D3
How it was run: as §1

[37] = molecular target: ScAbp1
How it was run: as §1

[38] = molecular target: ScBbc1
How it was run: as §1

[39] = molecular target: ScBem1-D1
How it was run: as §1

[40] = molecular target: ScBzz1-D1
How it was run: as §1

[41] = molecular target: ScBzz1-D2
How it was run: as §1

[42] = molecular target: ScCyk3
How it was run: as §1

[43] = molecular target: ScFus1
How it was run: as §1

[44] = molecular target: ScHof1
How it was run: as §1

[45] = molecular target: ScHse1
How it was run: as §1

[46] = molecular target: ScLsb1
How it was run: as §1

[47] = molecular target: ScLsb2
How it was run: as §1

[48] = molecular target: ScLsb3
How it was run: as §1

[49] = molecular target: ScLsb4
How it was run: as §1

[50] = molecular target: ScMyo3
How it was run: as §1

[51] = molecular target: ScMyo5
How it was run: as §1

[52] = molecular target: ScNbp2
How it was run: as §1

[53] = molecular target: ScPex13
How it was run: as §1

[54] = molecular target: ScRvs167
How it was run: as §1

[55] = molecular target: ScSho1
How it was run: as §1

[56] = molecular target: ScSla1-D1-D2
How it was run: as §1

[57] = molecular target: ScSla1-D3
How it was run: as §1

[58] = molecular target: SpAbp1-D1
How it was run: as §1

[59] = molecular target: SpBbc1
How it was run: as §1

[60] = molecular target: SpBzz1-D1
How it was run: as §1

[61] = molecular target: SpBzz1-D2
How it was run: as §1

[62] = molecular target: SpCyk3
How it was run: as §1

[63] = molecular target: SpHof1
How it was run: as §1

[64] = molecular target: SpHof1-2
How it was run: as §1

[65] = molecular target: SpHof1-3
How it was run: as §1

[66] = molecular target: SpHse1
How it was run: as §1

[67] = molecular target: SpLsb1
How it was run: as §1

[68] = molecular target: SpLsb4
How it was run: as §1

[69] = molecular target: SpMyo1
How it was run: as §1

[70] = molecular target: SpNbp2
How it was run: as §1

[71] = molecular target: SpPex13
How it was run: as §1

[72] = molecular target: SpRvs167
How it was run: as §1

[73] = molecular target: SpSla1-D1-D2
How it was run: as §1

[74] = molecular target: SpSla1-D3
How it was run: as §1

Binder: PPPPPPPPPPLPQSL
- SPOT peptide array binding signal intensity [1]: 6.5
- SPOT peptide array binding signal intensity [2]: ≤ 0
- SPOT peptide array binding signal intensity [3]: ≤ 0
- SPOT peptide array binding signal intensity [4]: 23.5
- SPOT peptide array binding signal intensity [5]: ≤ 0
- SPOT peptide array binding signal intensity [6]: 1
- SPOT peptide array binding signal intensity [7]: ≤ 0
- SPOT peptide array binding signal intensity [8]: 366
- SPOT peptide array binding signal intensity [9]: 18
- SPOT peptide array binding signal intensity [10]: ≤ 0
- SPOT peptide array binding signal intensity [11]: ≤ 0
- SPOT peptide array binding signal intensity [12]: 561
- SPOT peptide array binding signal intensity [13]: 33
- SPOT peptide array binding signal intensity [14]: ≤ 0
- SPOT peptide array binding signal intensity [15]: 3
- SPOT peptide array binding signal intensity [16]: 1
- SPOT peptide array binding signal intensity [17]: 1.5
- SPOT peptide array binding signal intensity [18]: 29.5
- SPOT peptide array binding signal intensity [19]: ≤ 0
- SPOT peptide array binding signal intensity [20]: ≤ 0
- SPOT peptide array binding signal intensity [21]: 5
- SPOT peptide array binding signal intensity [22]: 2040
- SPOT peptide array binding signal intensity [23]: 268
- SPOT peptide array binding signal intensity [24]: 1
- SPOT peptide array binding signal intensity [25]: 23
- SPOT peptide array binding signal intensity [26]: 0.75
- SPOT peptide array binding signal intensity [27]: 2.25
- SPOT peptide array binding signal intensity [28]: 0.5
- SPOT peptide array binding signal intensity [29]: ≤ 0
- SPOT peptide array binding signal intensity [30]: 156
- SPOT peptide array binding signal intensity [31]: 67.5
- SPOT peptide array binding signal intensity [32]: ≤ 0
- SPOT peptide array binding signal intensity [33]: ≤ 0
- SPOT peptide array binding signal intensity [34]: 4
- SPOT peptide array binding signal intensity [35]: ≤ 0
- SPOT peptide array binding signal intensity [36]: ≤ 0
- SPOT peptide array binding signal intensity [37]: 1
- SPOT peptide array binding signal intensity [38]: ≤ 0
- SPOT peptide array binding signal intensity [39]: ≤ 0
- SPOT peptide array binding signal intensity [40]: 4
- SPOT peptide array binding signal intensity [41]: 2
- SPOT peptide array binding signal intensity [42]: ≤ 0
- SPOT peptide array binding signal intensity [43]: ≤ 0
- SPOT peptide array binding signal intensity [44]: 92.8
- SPOT peptide array binding signal intensity [45]: 19
- SPOT peptide array binding signal intensity [46]: ≤ 0
- SPOT peptide array binding signal intensity [47]: ≤ 0
- SPOT peptide array binding signal intensity [48]: 49
- SPOT peptide array binding signal intensity [49]: ≤ 0
- SPOT peptide array binding signal intensity [50]: 1500
- SPOT peptide array binding signal intensity [51]: 677
- SPOT peptide array binding signal intensity [52]: ≤ 0
- SPOT peptide array binding signal intensity [53]: 526
- SPOT peptide array binding signal intensity [54]: ≤ 0
- SPOT peptide array binding signal intensity [55]: 28.5
- SPOT peptide array binding signal intensity [56]: 3.5
- SPOT peptide array binding signal intensity [57]: ≤ 0
- SPOT peptide array binding signal intensity [58]: 4
- SPOT peptide array binding signal intensity [59]: 1
- SPOT peptide array binding signal intensity [60]: 4430
- SPOT peptide array binding signal intensity [61]: 41
- SPOT peptide array binding signal intensity [62]: ≤ 0
- SPOT peptide array binding signal intensity [63]: ≤ 0
- SPOT peptide array binding signal intensity [64]: 4
- SPOT peptide array binding signal intensity [65]: ≤ 0
- SPOT peptide array binding signal intensity [66]: 13.5
- SPOT peptide array binding signal intensity [67]: 0.5
- SPOT peptide array binding signal intensity [68]: 23
- SPOT peptide array binding signal intensity [69]: 1510
- SPOT peptide array binding signal intensity [70]: 17
- SPOT peptide array binding signal intensity [71]: ≤ 0
- SPOT peptide array binding signal intensity [72]: 72.5
- SPOT peptide array binding signal intensity [73]: ≤ 0
- SPOT peptide array binding signal intensity [74]: ≤ 0
